Source: PubChem (National Center for Advancing Translational Sciences (NCATS))
This is a sample that favours compounds with a hit; in the whole collection about 10% have one here.
Luciferase inh = blocks purified firefly luciferase enzyme activity | purified P. pyralis luciferase, luminescence, biochemical | Potency, µM (series often up to 115 µM), most hits filed as inhibitors | 76,000 compounds, 2.5% hits | AID 1347043; note: nearly all actives have a fitted effect of over 65% in size
Target sequence (P08659 whole entry, looked up): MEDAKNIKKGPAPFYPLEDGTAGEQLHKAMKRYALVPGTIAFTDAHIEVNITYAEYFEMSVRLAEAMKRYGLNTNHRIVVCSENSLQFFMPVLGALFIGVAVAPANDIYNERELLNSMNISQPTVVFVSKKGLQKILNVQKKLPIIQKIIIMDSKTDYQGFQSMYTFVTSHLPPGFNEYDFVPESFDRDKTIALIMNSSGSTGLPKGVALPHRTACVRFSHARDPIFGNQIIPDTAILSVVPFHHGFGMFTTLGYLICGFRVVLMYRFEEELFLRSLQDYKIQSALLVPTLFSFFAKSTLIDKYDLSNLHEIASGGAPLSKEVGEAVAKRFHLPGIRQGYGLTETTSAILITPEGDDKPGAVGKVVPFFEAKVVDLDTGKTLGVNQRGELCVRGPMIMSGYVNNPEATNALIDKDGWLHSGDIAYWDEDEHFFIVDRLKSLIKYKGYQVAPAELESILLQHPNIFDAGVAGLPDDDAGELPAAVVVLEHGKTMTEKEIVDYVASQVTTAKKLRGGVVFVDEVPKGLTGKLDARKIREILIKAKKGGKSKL
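Purified 10nM P. pyralis luciferase with 10uM D-luciferin and 10uM ATP in 50mM Tris acetate pH 7.5, 10mM Mg acetate, 0.01% Tween-20, 0.05% BSA. qHTS titration; luminescence read by CCD imager.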
GPT2 inhibitor = blocks human glutamate pyruvate transaminase 2; Q8TD30; Recombinant GPT2, coupled pyruvate oxidase/HRP Amplex Red fluorescence; Potency, µM (highest dose often 57.7 µM), without a hit: at the highest dose activity change, negative = inhibition, usual class: inhibitors; 100,000 compounds, 0.25% hits; AID 1671188; note: nearly all actives have a fitted effect of over 60% in size
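Fluorescence read-out: pyruvate from GPT2 turnover coupled to pyruvate oxidase, HRP and Amplex Red (0.2mM ThPP, 0.2U/mL PO and HRP, 50uM Amplex final). Substrates 250uM a-KG, 2mM L-alanine; enzyme 10ng/uL; 30 min RT.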
HEK293 tox = HEK 293 cell cytotoxicity | AID 1345083 | Potency, µM (doses to about 115 µM), for the others: at the highest dose activity change, negative = cytotoxicity, hits mostly inhibitors | HEK 293 viability, ATP luminescence (CellTiter-Glo), 48-72 h | 94,000 compounds, 6.6% hits; note: nearly all actives have a fitted effect of over 60% in size
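HEK 293 cells seeded at 250 cells/well were exposed to compound for 48 or 72 hr at 37 degree Celsius. Viability taken as ATP content by CellTiter-Glo luminescence.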
3T3 cytotox = kills NIH 3T3 cells; AID 1345082; NIH 3T3 viability, CellTiter-Glo ATP luminescence, 48-72 h; 94,000 compounds, 4.3% hits; Potency, µM (titrated, usually from 96.7 µM), inactives show at the highest dose activity change, negative = cytotoxicity, most hits filed as inhibitors; note: nearly all actives have a fitted effect of over 55% in size
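NIH 3T3 cells at 400 cells/well received 23 nL of compound by pintool and were incubated 48 or 72 h at 37 °C. Viability was read as ATP-coupled CellTiter-Glo luminescence.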
hNpr1 antagonist = antagonists of human natriuretic peptide receptor Npr1 | Potency, µM (doses to about 46.3 µM), inactives show at the highest dose activity change, negative = inhibition, actives largely listed as inhibitors | AID 1347048 | HEK293 hNpr1 GloSensor cGMP, ANP-stimulated luminescence | 76,000 compounds, 1.6% hits; calls by dose curve; note: nearly all actives have a fitted effect of over 60% in size
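HEK293 cells stably expressing human Npr1 and cGMP GloSensor pGS-40F, loaded 2 h with 2% GloSensor reagent, given compound 30 min at room temperature. Luminescence read before and 20 min after 0.1 nM hNppA.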
An asterisk follows results filed as active; i = inactive; u = inconclusive; x = no result given; [ ] = remark or other dose. Unless noted, calls come from the whole dose curve; as a rule, active = well fitted curve in the direction sought with a large enough effect; inconclusive = small, poorly fitted or top-dose-only effect, or another doubt; inactive = no such curve, though single readings can be large; an effect the other way counts as inactive or inconclusive. % is set by controls: 0 for no effect and ±100 for the full control effect; potency is the fitted concentration of half-maximal effect.

SMILES	Luciferase inh	GPT2 inhibitor	HEK293 tox	3T3 cytotox	hNpr1 antagonist
Cc1ccc(CN2CCCCCCNC(=O)[C@@H]3C[C@@H](C(=O)NCCc4c[nH]c5ccccc45)C[C@@H]32)o1	i	3%	u	u	3%
COc1ccc(-c2[nH]nc3ncc(C(=O)N4CC(O)C4)nc23)c(C)c1	i	1%[88.5 µM]	u	7.9µM*	-3%[70.6 µM]
COCCN1CCC2(CCC1=O)CCN(C(=O)Nc1cccc(Br)c1)CC2	i	3%	3%	-19%	-2%
Fc1ccccc1-c1noc(-c2nc(-c3ccncc3)no2)n1	i	-2%	6%	i	-15%
Fc1ccccc1-c1n[nH]c2c1CN(Cc1cccn1-c1nccs1)CC2	i	i	u	-34%	-11%
COc1ccc(C(=O)N2CCC(F)(C(=O)NCC3CC3)CC2)cc1F	x	i	-20%	-27%	x
c1ccc(CN2CCNc3cnc(Nc4ccc(N5CCOCC5)cc4)cc3C2)cc1	u	u	71µM*	40µM*	u
Cc1ccc2nc(NC(=O)C3CC(=O)N(c4n[nH]c5ccccc45)C3)sc2c1 (stereo not drawn)	i	-6%	40µM*	32µM*	-1%
COCCn1c(=O)n([C@H]2CCCN(C(=O)Cc3cccc(F)c3)C2)c2ncccc21	i	i	i	3%	7%
O=C([C@H]1CCCN1C(=O)c1ccccc1Cl)N1CCC(N2CCOC2=O)CC1	x	i	1%	-8%	x
Cc1nn2c(c1-c1ccccc1[S+](C)(=O)[O-])N(C(=O)Cc1ccccc1)CCC2	i	-29%[88.5 µM]	-13%[172 µM]	u	1%[70.6 µM]
NCc1cccc(Oc2ncnc3ccccc23)c1	x	i	2%[172 µM]	-4%[138 µM]	x
c1ccc(N2CCN(C3CCCN(Cc4cn[nH]c4C4CCCCC4)C3)CC2)cc1 (stereo not drawn)	i	u	89µM*	-22%	-1%
CC1Oc2ccc(NS(=O)(=O)c3cccc(Cl)c3)cc2CN(Cc2ccccc2Cl)C1=O (stereo not drawn)	i	-7%	u	22µM*	-24%
CCc1nc2c(c(-c3ccc(OC)cc3)n1)CN([S+](=O)([O-])c1cccs1)CC2	x	-3%	1%	11µM*	x
O=C1Cc2c(-c3ccccc3Oc3ccccc3)n[nH]c2CN1Cc1ccccn1	i	-11%[88.5 µM]	u	u	-5%[70.6 µM]
COc1ccccc1-c1cccc(C(=O)N2CCC[C@H]2C(=O)NCc2cccs2)c1	x	i	79µM*	-24%	x
O=C(Cc1ccc(F)cc1)NC1CCN(c2nccc(Nc3ccccc3F)n2)CC1	x	-2%	u	u	x
COc1ccc(Nc2ccnc(N3CCN(C(=O)c4cccc(Cl)c4)CC3)n2)cc1	x	-8%	28µM*	28µM*	x
COCCOc1ccc2c(n1)CCN(C(=O)NCCC(C)C)C2	14µM*	-6%	-15%	-20%	4%
Cn1cc(CN2CCN(C(=O)c3c[nH]c4ccccc34)CC2)ccc1=O	32µM*	i	-30%	-16%	-2%
O=C(NC1CC1)[C@@H]1C[C@H](Oc2cccnc2)CN1C(=O)CCc1ccccc1	i	-2%	4%	2%	0%
CCC(C)NC(=O)c1ccc(-c2ccc(N3CCSCC3)nc2)cc1 (stereo not drawn)	u	-2%	-3%	-5%	-11%
O=C(Nc1cccc(C(F)(F)F)c1)c1nc2c(o1)CCN(Cc1cccc(F)c1)CC2	u	-2%[88.5 µM]	50µM*	u	u
COc1ccc(-n2cc(CN3CCCC(CO)C3)c(-c3cccc(F)c3)n2)cc1 (stereo not drawn)	u	i	u	u	2%
O=C(c1cc2n(n1)CC(c1ccc(Cl)cc1)OC2)N1CCc2ccccc2C1 (stereo not drawn)	i	5%	-12%	-9%	-5%
C=CCC(=O)N1CCCC1C(=O)Nc1ccc(-c2cccc(OC)c2)cc1 (stereo not drawn)	25µM*	u	u	-6%	-2%
Cc1ccc(Nc2ccnc(N3CCCN(C(=O)Cc4cccc(Cl)c4)C3)n2)cc1	x	4%	13µM*	28µM*	x
